Screening data deposited in PubChem by National Center for Advancing Translational Sciences (NCATS).
Giardia FBPA inh: Giardia lamblia aldolase inhibition. purified Giardia FBPA. Potency, µM (titrated, usually from 59.6 µM), inactives show at the highest dose activity, negative = inhibition, most hits filed as inhibitors. hit rate 0.71% among 290,000; also: potency is read from the fitted curve at half-maximal effect; % is scaled to controls: 0 for no effect and ±100 for the full control effect; nearly all actives have a fitted effect of over 55% in size
Target sequence (A8B2U2 whole entry, looked up): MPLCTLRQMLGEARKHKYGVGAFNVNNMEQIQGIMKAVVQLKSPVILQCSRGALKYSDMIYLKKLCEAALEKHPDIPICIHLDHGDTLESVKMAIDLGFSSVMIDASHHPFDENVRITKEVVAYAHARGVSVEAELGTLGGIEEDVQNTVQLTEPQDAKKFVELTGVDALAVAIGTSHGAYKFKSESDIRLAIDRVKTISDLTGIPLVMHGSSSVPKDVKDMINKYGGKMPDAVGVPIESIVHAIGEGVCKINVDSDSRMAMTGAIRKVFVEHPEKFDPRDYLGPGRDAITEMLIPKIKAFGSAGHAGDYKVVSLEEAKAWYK
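40 nM FBPA preincubated 10 min at RT with compound (up to 57.5 uM final), then substrate plus GAPDH/TPI/NAD/arsenate coupling and diaphorase/resazurin added. Fluorescence read after 20 min at RT, 525/598 nm.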
Tb PYK inh: T. brucei pyruvate kinase inhibition | Q57TT1 | TbPYK enzyme, Kinase-Glo Plus ATP luminescence, 45 min | Potency, µM (top dose mostly 76.8 µM), inactives show at the highest dose activity, negative = inhibition, actives largely listed as inhibitors | hit rate 0.12% among 410,000; also: potency is read from the fitted curve at half-maximal effect; % is scaled to controls: 0 for no effect and ±100 for the full control effect; nearly all actives have a fitted effect of over 50% in size
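Glycolytic pyruvate kinase of T. brucei was incubated with substrate, test compound and 130 uM ADP for 45 minutes at room temperature. Luminescent Kinase-Glo Plus signal was measured after 10 minutes.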
LmPK inhibitor: inhibitors of Leishmania mexicana pyruvate kinase; purified LmPK, Kinase-Glo ATP luminescence, 1 h; Potency, µM (top dose mostly 57.5 µM), for the others: top-dose activity change, negative = inhibition, usual class: inhibitors; hit rate 0.37% among 290,000; also: potency is read from the fitted curve at half-maximal effect; % is scaled to controls: 0 for no effect and ±100 for the full control effect
Target sequence (Q27686 whole entry, looked up): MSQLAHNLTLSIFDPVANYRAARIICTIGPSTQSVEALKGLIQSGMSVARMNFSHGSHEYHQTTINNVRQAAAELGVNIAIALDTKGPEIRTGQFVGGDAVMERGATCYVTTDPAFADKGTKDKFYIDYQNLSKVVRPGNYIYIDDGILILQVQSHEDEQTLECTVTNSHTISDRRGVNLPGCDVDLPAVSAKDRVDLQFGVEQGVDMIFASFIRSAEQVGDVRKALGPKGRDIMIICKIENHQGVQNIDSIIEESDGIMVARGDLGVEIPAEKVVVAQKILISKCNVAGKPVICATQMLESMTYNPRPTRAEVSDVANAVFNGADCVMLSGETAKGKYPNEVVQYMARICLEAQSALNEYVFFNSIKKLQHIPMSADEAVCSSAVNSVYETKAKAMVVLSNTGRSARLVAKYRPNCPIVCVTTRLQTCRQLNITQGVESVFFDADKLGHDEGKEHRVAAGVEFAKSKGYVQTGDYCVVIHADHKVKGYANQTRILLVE
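Purified LmPK (0.1 nM) with 0.5 mM PEP and 0.1 mM ADP in imidazole buffer pH 7.2 with MgCl2/KCl, 1 h at room temperature. ATP formed was read by luciferase luminescence and normalized to no-enzyme and uninhibited controls.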
Shiga inhibitor: Shiga toxin inhibition. Vero cells, Shiga toxin protein synthesis inhibition reporter. hit rate 9.2% among 290,000. inhibition, % at 38.7 µM. AID 2315; in the data active = inhibition mostly above about 28%, no sharp cut-off; inactive = mostly below about 43%; also: 0% is about no effect
Cycloheximide cs: affects cycloheximide protein synthesis inhibition readout, counter-screen; cell reporter, cycloheximide protein synthesis inhibition counterscreen; AID 2314; hit rate 12% among 300,000; max response, %; in the data active = max response mostly above about 13%, no sharp cut-off; inactive = mostly below about 14%; also: read at 38.3 µM for the half of the compounds with a filed dose; 0% is about no effect
RE007 growth inh: less growth of the S. pombe RE007 Vpr strain; S. pombe RE007 Vpr strain, BacTiter-Glo ATP luminescence, 24 h; Potency, µM (doses to about 92.2 µM), inactives show top-dose activity change, negative = less growth, hits mostly inhibitors; hit rate 0.21% among 360,000; AID 651644; active = well fitted falling curve with a large enough effect; inconclusive = small, poorly fitted or top-dose-only effect; inactive = no such curve, though single readings can be large or run the other way; also: potency is read from the fitted curve at half-maximal effect; % is scaled to controls: 0 for no effect and ±100 for the full control effect; nearly all actives have a fitted effect of over 50% in size
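Fission yeast RE007 carrying one integrated HIV-1 vpr copy, seeded at OD 0.01 in PMG+AL medium with 23 nL pinned compound. Grown 24 h at 30 degrees; viability read by BacTiter-Glo luminescence after 5 min.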
Active calls of the source: *; ? = inconclusive; · = not tested or not shown; [ ] = dose if it differs, or a comment. Many of the other results were omitted from the sample, so hits are more common in it than they were. Unless noted, calls follow the shape of the dose curve; as a rule, active = well fitted curve in the direction sought with a large enough effect; inconclusive = small, poorly fitted or top-dose-only effect, or another doubt; inactive = no such curve, though single readings can be large; an effect the other way counts as inactive or inconclusive.

SMILES	Giardia FBPA inh	Tb PYK inh	LmPK inhibitor	Shiga inhibitor	Cycloheximide cs	RE007 growth inh
CCOC(=O)c1sc(NC(=O)Nc2cccc(Cl)c2)cc1C	0.0%	-0.8%	1.9%	107.8*	62.2*	-12.6%
COc1ccc(CCN2C(=O)c3[nH]nc(-c4ccccc4O)c3C2c2ccccc2)cc1 (stereo not given)	·	-3.2%	·	·	·	·
C/C(=N\Nc1cc(-c2ccccc2)nc(-c2ccccc2)n1)c1ccc(O)c(C)c1	-1.4%	-3.8%	2.8%	73.2*	20.4*	-3.5%
CC(C)c1cccc(-c2csc(C(O)c3ccc(F)c(F)c3)n2)c1 (stereo not given)	·	-2.6%	·	·	·	39.8µM*
O=[N+]([O-])c1cc(-c2cnc3ccccc3n2)ccc1Oc1ccc(Br)cc1	0.2%	-0.2%	-0.9%	110.6*	29.2*	-4.9%
Cc1ccc(NC(=O)CN(C)S(=O)(=O)c2cccc3nsnc23)c(C)c1	·	1.1%	·	·	·	·
Cc1ccccc1Nc1nnc(SCC(=O)Nc2ccccc2[N+](=O)[O-])s1	-2.3%	-4.9%	2.2%	44.6*	28.5*	-3.1%
O=C(CCc1ccccc1)c1ccc2c(c1)OCCCO2	2.1%	-9.0%	0.0%	125.0*	69.2*	-23.3%
O=C(Nc1ccccc1C(=O)Nc1ccccn1)c1ccccc1F	0.8%	-1.5%	-2.4%	-5.0	-2.6	?
O=C(Nc1ccc(Cl)c(Cl)c1)N1CCOCC1	0.5%	-0.3%	0.0%	37.0*	14.7	3.2%
COc1ccc(-c2nc(C)c(CCNC(=O)C(=O)Nc3cccc(F)c3)s2)cc1OC	·	-2.2%	·	·	·	·
COc1ccc(S(=O)(=O)N(CC(=O)N(C)Cc2ccccc2)c2ccc(Cl)cc2)cc1	·	5.0%	·	·	·	·
Cc1cc(NC(=O)c2ccccc2Cl)ccc1NC(=O)c1ccccc1Cl	14.5%	0.2%	0.6%	·	-2.4	10.5%
CCCCNC(=O)CCC(=O)Nc1ccc2nc(N3CCOCC3)cc(C)c2c1	0.1%	-2.3%	-7.1%	-5.8	12.7	-22.8%
Cc1cs/c(=N\N=C2CCCCC2)n1Cc1ccco1	2.6%	-19.3%	4.7%	69.0*	33.5*	2.8%
OCC(O)C(O)C(O)C(O)C(O)CO (stereo not given)	1.4%	·	·	·	·	·
COc1ccc(/C=C/C(=O)c2ccc(O)cc2O)cc1OC	3.3%	·	·	·	·	·
CC(C)c1onc(C(=O)NCc2ccc(Cl)cc2)c1[N+](=O)[O-]	3.7%	4.5%	-1.9%	-27.4	0.5	21.5%
CCCOc1ccc(-c2nc(OC)c3ccccc3n2)cc1	2.2%	-7.1%	-0.8%	112.3*	34.8*	5.7%
Fc1ccccc1-c1nc(-c2ccc(Cl)cc2)no1	·	-1.0%	·	·	·	-4.2%
COc1ccc(C(=O)CC(Nc2ccc([N+](=O)[O-])cc2)c2ccc(Cl)cc2)cc1 (stereo not given)	10.5%	0.9%	4.2%	13.8	10.0*	-1.4%
Cc1ccc(/C=C/C(=O)c2ccccc(=O)c2O)c(C)c1	?	4.0%	-1.8%	30.5*	19.7	?
COc1cnc(-c2ccccn2)nc1Sc1ccc(C)cc1	-6.3%	3.3%	0.4%	6.8	5.3	?
C/C(=N/NC(=O)c1ccco1)c1ccc(NC(=O)c2ccc(Br)o2)cc1	·	-4.7%	-4.1%	95.8*	61.6*	-8.1%
COCCCC1CCN(C(=O)C2CCC(=O)N(CCc3ccccc3)C2)CC1 (stereo not given)	0.4%	0.7%	-0.3%	55.7*	45.7*	-12.0%
SMILES	Giardia FBPA inh	Tb PYK inh	LmPK inhibitor	Shiga inhibitor	Cycloheximide cs	RE007 growth inh
COc1ccc(-c2csc(NC(=O)C3=COCCO3)n2)cc1OC	·	1.4%	·	·	·	-28.6%
COc1cc(Cl)ccc1OCc1cc(C(=O)N(C)C2CCOC2)no1 (stereo not given)	·	-4.5%	-12.4%	59.7*	37.0*	6.6%
COc1ccc(CNc2cc(-c3ccccc3C)ncn2)c(OC)c1	3.4%	·	·	·	·	·
CNC(=O)N(O)C1N(c2ccccc2)C(=S)SC1(C)C (stereo not given)	-4.0%	3.5%	-0.7%	-8.6	7.1	-10.6%
O=C(Cc1cccs1)Nc1ccc(S(=O)(=O)Nc2ncccn2)cc1	0.9%	-4.8%	8.8%	-14.2	-1.4	24.0%
c1cnc2c(OCc3nc4ccccc4[nH]3)cccc2c1	?	7.4%	-6.1%	77.8*	61.8*	3.1%
CC(C)=CCn1cnc2c1C(NOCc1ccccc1)=NCN2	2.3%	·	·	·	·	·
O=C1Nc2ccccc2/C1=N/N=C/c1cccc(O)c1	0.0%	-3.1%	-0.4%	48.4*	48.8*	16.2%
COc1ccc(Cc2nnc(-c3ccccc3)o2)cc1	7.0%	-4.8%	-1.5%	42.7*	44.3*	17.8%
CCOC(=O)c1cc(-c2ccccc2)sc1NC(=O)CC	2.7%	-10.5%	4.0%	-8.8	-0.9	-6.0%
COc1ccc(-c2coc3cc(OC4OC(CO)C(O)C(O)C4O)cc(O)c3c2=O)cc1 (stereo not given)	6.5%	1.4%	·	·	·	1.1%
O=C(c1ccccc1)c1ccc2c(c1)OCCOCCOCCO2	-2.8%	-0.3%	-0.8%	48.8*	14.0*	6.4%
CC(C)c1ccccc1NC(=O)Cn1c(-c2ccccc2Cl)nc2ccccc21	-1.9%	-4.3%	3.6%	9.6	3.2	-13.7%
COC(=O)c1ccc(COc2c(F)c(F)cc(F)c2F)o1	2.6%	13.0%	0.6%	-5.1	-4.0	2.5%
CCc1nnc(NC(=O)CSc2nc3c([nH]c4ccccc43)c(=O)n2-c2ccc(OC)cc2)s1	·	-3.2%	·	·	·	·
COc1ccc(N=C(N)SCc2ccccn2)cc1	-19.8%	-2.1%	0.2%	46.1*	31.0*	-8.9%
CCCCNc1nc(C)nc2c1nc(-c1ccccc1)n2CCCN(CC)CC	3.1%	·	·	·	·	·
Cc1ccc(NC(=O)c2ccc3nsnc3c2)c(Cl)c1	1.3%	-1.9%	-3.0%	105.4*	58.5*	2.6%
CN1CCN(CC(O)COc2ccc(Cl)cc2)CC1 (stereo not given)	-17.8%	1.5%	1.6%	-4.8	-4.6	7.0%
CCOCCCn1c(SCC(=O)Nc2ccccc2)nc2ccccc2c1=O	4.5%	-3.3%	1.9%	3.4	2.0	3.0%
CN(C)CCN(C(=O)c1ccc(S(=O)(=O)N(C)CC2CCCO2)cc1)c1nc2cc3c(cc2s1)OCO3 (stereo not given)	-14.7%	0.9%	9.8%	9.1	24.9*	-6.8%
CCC1(C)NC(=O)N(/N=C/c2ccc(C)s2)C1=O (stereo not given)	5.1%	11.7%	2.2%	46.6*	45.6*	-7.4%
CCCn1nnc(NC(=O)c2ccccc2Br)n1	-2.9%	5.5%	-7.7%	48.6*	18.8	0.3%
CC1=C(C(=O)Nc2ccc(C)cc2C)C(c2ccccc2F)n2nc(SCC(=O)c3ccc(C)cc3)nc2N1 (stereo not given)	·	3.2%	·	·	·	·
N/C(=N\OC(=O)c1cccs1)c1ccccc1	-5.8%	?	12.6µM*	80.2*	35.3*	?
COCCn1c(SCC(=O)Nc2ccc(OC)cc2)nnc1-c1ccoc1C	·	-1.6%	-6.3%	-4.4	2.3	10.4%
CCOC(=O)c1c(C)n(S(=O)(=O)c2ccc(C)cc2)c2ccc(NS(=O)(=O)c3ccc(C)cc3)cc12	·	1.5%	·	·	·	·
Cc1cccc(N2CC(c3nc4ccc(C)cc4[nH]3)CC2=O)c1 (stereo not given)	·	-4.6%	·	·	·	·
Nc1nc2ncc(=O)[nH]c2c(=O)[nH]1	-25.5%	·	·	·	·	·
